Screening results from PubChem BioAssay.
Rows were chosen to be rich in hits. Some 2.3% of all compounds tested hit in one or more screens of this group.
CHO-K1 Ca ag: counter-screen for M1 agonists: effect in parental CHO-K1 cells | Fluo-8 calcium fluorescence; scaled to maximal ATP response, vehicle zero | AID 602248, 2012 | activation, % at 3 µM | 360,000 tested, 0.48% active; in the data active = activation above about 15%;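 note: untransfected CHO-K1 host cells lacking M1 receptor as counterscreen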
CHRM1 agonist: human M1 muscarinic receptor agonists, primary screen, Fluo-8 calcium fluorescence, CHO-K1 cells, HTS; CHO-K1 hM1, agonist mode; 0% DMSO, 100% acetylcholine EC100; activation, % at 3 µM; 360,000 tested, 0.33% active; AID 588814, 2011;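 active = activation above the run's mean compound activation plus 3 SD, cut at about 16% in these data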;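 note: peak over basal fluorescence ratio within a 140 s kinetic read after compound addition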
Target sequence (P11229 whole entry, looked up): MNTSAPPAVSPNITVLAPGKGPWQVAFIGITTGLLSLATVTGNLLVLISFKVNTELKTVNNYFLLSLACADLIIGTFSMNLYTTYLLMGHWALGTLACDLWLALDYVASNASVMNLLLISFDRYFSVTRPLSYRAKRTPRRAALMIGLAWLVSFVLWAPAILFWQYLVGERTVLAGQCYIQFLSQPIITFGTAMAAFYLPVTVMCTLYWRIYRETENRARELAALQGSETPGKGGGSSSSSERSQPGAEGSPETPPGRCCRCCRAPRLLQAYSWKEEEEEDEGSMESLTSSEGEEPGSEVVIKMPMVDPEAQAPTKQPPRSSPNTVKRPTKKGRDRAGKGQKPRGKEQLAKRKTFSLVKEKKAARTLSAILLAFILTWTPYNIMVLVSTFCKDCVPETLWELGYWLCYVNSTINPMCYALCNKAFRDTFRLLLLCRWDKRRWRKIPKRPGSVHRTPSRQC
M1 antag: human M1 muscarinic receptor antagonists, primary screen, CHO-K1 cells, Fluo-8 calcium fluorescence, 1536-well | 360,000 tested, 1.3% active | Muscarinic acetylcholine receptor M1 (Homo sapiens), P11229 | CHO-K1 hM1, ACh EC80 antagonist | inhibition, % at 3 µM | AID 588852, 2011;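 active = percent inhibition above its own plate's cutoff, namely the mean of that plate's compound wells plus 3 SD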;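 note: peak over basal fluorescence ratio during 140 s after agonist addition; 0% = ACh EC80 plus DMSO and 100% = DMSO alone without agonist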
M1 PAM parental: nonselective calcium activators in parental CHO-K1 cells, primary screen, counter-screen for M1 PAM project, cell-based, Fluo-8 calcium fluorescence, full deck, 1536-well | AID 602247, 2012 | 360,000 tested, 0.02% active | ATP EC20; 0% at ATP EC20, 100% at ATP max | activation, % at 3 µM;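 active = activation above the run cutoff, the mean activation of all test compounds plus 3 SD, cut at about 40% in these data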;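 note: peak over basal fluorescence ratio in a 140 s read after ATP addition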
M1 PAM: human M1 muscarinic receptor positive allosteric modulators, primary screen, CHO-K1 cells, Fluo-8 calcium fluorescence, 1536-well | activation, % at 3 µM | AID 588819, 2011 | 360,000 tested, 0.088% active | CHO-K1 hM1, ACh EC20; 0% = ACh EC20, 100% = maximal ACh; in the data active = activation above about 19%, passing the limit was not always enough
CHO-K1 Ca antag: nonselective inhibitor or artifact in parental CHO-K1 cells; ATP-induced calcium, Fluo-8 fluorescence; inhibition, % at 3 µM; AID 602250; 360,000 tested, 0.6% active;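 active = inhibition above a per-plate cutoff, the plate's mean sample inhibition plus 3 SD, cut at about 24% in these data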;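 note: 0% = DMSO plus EC80 ATP and 100% = DMSO alone without ATP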
* marks the source's active call; other numbers are inactive results.

SMILES	CHO-K1 Ca ag	CHRM1 agonist	M1 antag	M1 PAM parental	M1 PAM	CHO-K1 Ca antag
N#CC1=C(N)Oc2cc(O)c(Cl)cc2C1c1cccnc1 (stereo unspecified)	8.0	6.8	-11.0	-0.1	9.8	14.0
CCCNC(=O)CCCN1C(=O)c2ccccc2Sc2ncccc21	0.1	-0.9	-12.3	5.4	3.9	-5.2
c1ccc2c(c1)[nH]c1c(N3CCC4(CC3)OCCO4)ncnc12	7.2	2.4	8.0	18.1	-6.3	-12.7
COc1cccc(C(=O)C2CCCN(C/C=C/c3ccccc3OC)C2)c1 (stereo unspecified)	1.7	-8.1	20.7	-4.3	-16.8	-20.0
CCn1ccc(C(=O)Nc2ccc(Cl)cn2)n1	3.7	-0.3	32.6*	-6.6	-19.4	20.5
CN(Cc1ccc(Cl)cc1Cl)C(=O)CNC(=O)c1ccc2c(c1)OCO2	0.8	-4.3	-18.9	15.1	13.2	-0.4
O=C1C(=O)N(C/C=C/c2ccccc2)c2ccccc21	0.9	24.1*	-16.5	8.4	16.8	-14.7
CC(=O)c1cccc(OCc2cc(C(=O)N(C)Cc3cnccn3)no2)c1	1.9	-3.1	4.0	27.6	2.5	-17.0
CCN1C(=O)S/C(=C/c2ccc(Sc3nc4ccccc4[nH]3)o2)C1=O	8.8	-0.2	30.7*	15.7	-20.1	-2.9
CCOC(=O)N1CCC(N2CCCC(C(=O)c3cc(C)c(OC)c(C)c3)C2)CC1 (stereo unspecified)	0.4	-10.7	78.3*	5.7	-27.2	-5.2
O=C(Nc1ccc(N2CCN(c3ncccc3C(F)(F)F)CC2)nc1)c1cccs1	10.6	1.3	45.5*	-4.5	-22.3	15.8
CCCSc1nnc(-c2ccccc2NC(=O)CC)c(=O)[nH]1	0.4	-2.0	2.4	-4.3	5.5	0.2
O=C(N/N=C/c1ccc(F)cc1)c1sccc1OCc1ccc(F)cc1	2.6	1.8	-13.2	44.5*	7.2	-19.2
CCCC(=O)N1CCCC1(C)C(=O)Nc1ccc(-n2cncn2)cc1 (stereo unspecified)	0.9	-2.3	-9.4	17.2	4.2	-7.6
COc1ccc(CN(C)C(=O)c2cc(-c3ccccc3)nc3ccc(C)cc23)c(OC)c1	5.1	-3.4	37.2*	11.7	-16.9	-10.6
COC(=O)[C@H](Cc1c[nH]c2ccccc12)NC(=O)Cc1c[nH]c2ccccc12	13.1	2.5	-8.3	7.6	4.2	-6.0
CCOC(=O)C1=C(C)Nc2ccccc2N/C1=N\S(=O)(=O)c1ccc(Cl)cc1	5.4	-6.9	36.6*	-1.2	-14.7	-7.4
c1ccc2c(c1)OC(CCCN1CCCCC1)c1ccccc1S2 (stereo unspecified)	1.7	-5.2	46.0*	8.6	-23.6	11.7
COc1cc(Cl)c(C)cc1NC(=O)c1cc(S(=O)(=O)N(C)C)ccc1N1CCCC1	-0.5	-1.7	-3.5	0.1	9.8	20.8
O=C(CCN1CCCCCC1)c1ccccc1	0.2	4.2	-16.0	17.7	1.2	-7.1
COCCNC(=O)Cc1ccc(F)cc1	0.5	-5.8	-13.0	19.3	12.7	-12.1
O=S(=O)(c1ccc(NC(=S)NC2CCCC2)cc1)N1CCCC1	4.2	-7.3	10.1	-10.3	-14.7	24.9*
CC(Oc1ccc(Br)cc1)C(=O)Nc1ccc(S(=O)(=O)NC2=NCCCCC2)cc1 (stereo unspecified)	23.2*	28.8*	17.5	-12.2	-8.2	-3.5
O=C1c2cccc3c(N4CCCCC4)ccc(c23)C(=O)N1c1ccc(O)cc1	14.8	9.5	17.5	8.4	-8.6	8.4
COc1ccc(CN2CCOCC2)cc1	0.2	-3.1	-11.1	25.1	13.1	-3.6
SMILES	CHO-K1 Ca ag	CHRM1 agonist	M1 antag	M1 PAM parental	M1 PAM	CHO-K1 Ca antag
Cc1cccc(NC(=O)C(C)N2C(=O)c3ccccc3S2(=O)=O)n1 (stereo unspecified)	-0.3	-1.1	28.2*	-25.6	-12.3	27.7*
CCN1C(=O)N[C@@H](c2cccc(F)c2)C(C(C)=O)=C1C	0.8	4.3	-23.6	8.9	31.2*	-13.1
C[C@@H]1CN([C@H](C)CO)C(=O)c2cc(C#Cc3ccccc3F)cnc2O[C@@H]1CN(C)S(=O)(=O)c1ccccc1F	-0.3	-3.4	9.4	-11.0	-7.0	24.8*
CCOC(=O)N1CCC(N2Cc3cccc(C(=O)NC(C)c4ccc5c(c4)OCCO5)c3C2=O)CC1 (stereo unspecified)	-0.7	-11.3	-12.6	-7.0	0.4	41.6*
COc1ccccc1C1CCN(Cc2cccc([N+](=O)[O-])c2)CC1	0.0	-8.3	35.3*	-16.3	-22.3	-0.8
C=CCN1C(=O)c2cccc3c(N4CCCCC4)ccc(c23)C1=O	10.8	7.4	6.3	1.8	-4.6	10.6
Cn1c(-c2ccc3c(c2)OCO3)cnc1NCc1ccccc1Cl	3.2	-4.9	94.3*	7.6	-22.8	-8.1
CCOc1ccccc1C(=O)OCC(=O)NCCNC(=O)COC(=O)c1ccccc1OCC	1.1	-2.2	3.5	21.3	20.4	-7.4
CC1Oc2ccccc2N(CC(=O)N2CCCCCC2)C1=O (stereo unspecified)	0.5	-2.1	-2.3	-26.8	9.9	-4.7
Cc1ccc(C)c(OCCC(=O)OCC(=O)NCCNC(=O)COC(=O)CCOc2cc(C)ccc2C)c1	14.8	3.0	47.2*	-15.9	-17.7	26.6*
COc1cccc(S(=O)(=O)Nc2cccc(C(=O)N3CCCC3)c2)c1	1.6	-2.2	5.1	-9.2	4.8	5.8
C=CCn1c(SCC#N)nc2sc(CC)cc2c1=O	1.3	-6.2	34.2*	-7.0	-20.4	-19.3
Cc1ccc(NS(=O)(=O)c2ccc3c(c2)CCC(=O)N3)cc1	1.3	0.6	13.1	5.8	-9.6	-14.5
OC(CSc1ccccc1)CN1CCN(c2cccc(Cl)c2)CC1 (stereo unspecified)	2.0	24.6*	-8.2	10.7	-3.2	-12.0
COc1cc(C(=O)NCc2cc3ccccc3n2C)cc(OC)c1OC	16.4*	-2.5	-3.1	-11.3	-0.9	15.9
O=C(Cn1cc(C(F)(F)F)ccc1=O)N/N=C/c1cccc(Cl)c1	4.5	-5.2	-2.5	-0.1	-3.0	7.7
Clc1ccc(C(c2cccs2)N2CCNCC2)cc1 (stereo unspecified)	0.9	-3.1	44.8*	-9.1	-27.6	2.4
CN(CC1CCCN(CCc2ccc(Cl)cc2)C1)C(=O)c1ccoc1 (stereo unspecified)	0.9	-6.8	12.4	12.1	-12.6	-12.7
CCc1nc2ccc(C(=O)NCC3CCCCC3)cn2c1N(C)Cc1ccc(OC)cc1	1.4	-7.9	22.0	8.6	-21.6	-7.4
